From PubChem
PI4K2A block – PI4K2A (human) kinase inhibition. Q9BTU6. purified PI4K2A, ADP-Glo luminescence, 1 h; hits give low values. activity change, negative = inhibition, % at 76.9 µM. 0.13% of 420,000 active. AID 1346378; in the data active = activity change below about -50%; inconclusive = mostly about -30% to -49%
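ADP-Glo luminescence measured ADP generated by PI4K2A enzyme (4 ug/mL before mixing) with 1.2 mM PI substrate (pre-mix) and 300 microM ATP (pre-mix). Tris pH7.5 buffer with MgCl2, Triton X-100; 1 h reaction at ambient temperature.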
GALK inhibitor – inhibitors of human galactokinase. AID 1868. Purified GALK, Kinase-Glo residual ATP luminescence. 0.007% of 270,000 active. P51570. Potency, µM (top dose mostly 57.5 µM), most hits filed as inhibitors
Target sequence (P51570 whole entry, looked up): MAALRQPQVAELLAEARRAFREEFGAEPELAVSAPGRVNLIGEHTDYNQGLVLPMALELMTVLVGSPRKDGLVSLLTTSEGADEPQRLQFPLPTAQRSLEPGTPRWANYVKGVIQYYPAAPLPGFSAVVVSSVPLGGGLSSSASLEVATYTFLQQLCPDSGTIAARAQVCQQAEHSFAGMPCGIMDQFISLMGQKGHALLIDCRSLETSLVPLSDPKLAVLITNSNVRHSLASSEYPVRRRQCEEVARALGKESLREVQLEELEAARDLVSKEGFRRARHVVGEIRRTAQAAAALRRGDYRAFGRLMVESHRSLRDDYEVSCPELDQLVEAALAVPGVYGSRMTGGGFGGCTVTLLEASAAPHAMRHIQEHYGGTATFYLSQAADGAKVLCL
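5 nM enzyme, 35 uM ATP, 100 uM galactose, 20 mM HEPES pH8.0, 5 mM MgCl2; 1 h RT; residual ATP by Kinase-Glo Plus luminescence, qHTS format.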
TrxR1 substrate – substrates of rat thioredoxin reductase 1. AID 588456. purified TrxR1 substrate turnover, NADPH consumption readout. Potency, µM (doses to about 114 µM). 0.01% of 390,000 active. O89049; note: nearly all actives have a fitted effect of over 50% in size
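Rat TrxR1, dispensed at 90 nM, was prereduced with 400 uM NADPH (final) for 5 min at ~22 deg C, then incubated with compound 15 min before 400 uM selenite. A first-read NADPH fluorescence drop versus no-compound background flagged substrates.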
rTrxR1 inhibitor – inhibitors of rat thioredoxin reductase 1; recombinant rTrxR1, NADPH fluorescence consumption, selenite substrate; Potency, µM (series often up to 114 µM), actives largely listed as inhibitors; 1% of 390,000 active; note: nearly all actives have a fitted effect of over 65% in size
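Rat TrxR1 (90 nM in the dispensed reagent) was pre-reduced with 400 uM NADPH for 5 min at room temperature, then incubated with compound for 15 min. After 400 uM selenite was added, NADPH fluorescence (Ex 340/Em 450 nm) was followed for 8 min.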
PKM2 act – PKM2 (human) enzyme activation; purified PKM2, Kinase-Glo ATP luminescence, activation; response scale: 0% is enzyme alone, no compound; Potency, µM (top dose mostly 57.5 µM), actives largely listed as activators; P14618; 0.34% of 260,000 active; note: nearly all actives have a fitted effect of over 55% in size
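Kinase-Glo luminescence reports ATP generated from ADP (0.1 mM) and PEP (0.5 mM) by purified hPK-M2 after 1 h at room temperature, pH 7.2 imidazole buffer; intermediate enzyme activity allows detecting inhibitors and activators.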
HeLa tox – counter-screen for pyruvate kinase M2 activators: HeLa cytotoxicity | shares compounds with PKM2 act | HeLa viability, CellTiter-Glo ATP luminescence, 24 h | activity change, negative = cytotoxicity, % at 57.5 µM | 230 tested, under 10 active
Numbers stand for hits; - = inactive; ? = inconclusive; . = no result shown; [ ] = dose if it differs, or a comment. Shown are actives, neighbours in structure and some others; about 1.2% of the full set was active somewhere. Unless noted, calls come from the whole dose curve; as a rule, active = well fitted curve in the direction sought with a large enough effect; inconclusive = small, poorly fitted or top-dose-only effect, or another doubt; inactive = no such curve, though single readings can be large; an effect the other way counts as inactive or inconclusive.

SMILES | PI4K2A block | GALK inhibitor | TrxR1 substrate | rTrxR1 inhibitor | PKM2 act | HeLa tox
COc1cc(-c2nc3n(n2)C(c2ccc(F)cc2)C(C(N)=O)=C(C)N3)cc(OC)c1OC (stereo unspecified) | - | . | - | - | . | .
COc1ccccc1NC(=O)c1sc2nc3n(c(=O)c2c1C)N=C(c1cccc(Br)c1)CS3 | - | . | - | - | . | .
O=S(=O)(c1ccc2c(c1)OCCO2)N1CCN(S(=O)(=O)c2c(F)ccc(O)c2F)CC1 | . | . | . | . | . | -
O=C(/C=C/c1ccco1)NCCCN1CCOCC1 | - | - | - | - | - | .
Cn1c2cc([N+](=O)[O-])sc2c2cnn(Cc3ccccc3F)c(=O)c21 | . | . | . | . | . | -
COC(=O)[C@]12C[C@H](CC(=O)N3CCSCC3)C(=O)N(CCc3ccc(OC)c(OC)c3)C1=C[C@H](COCc1ccccc1)O[C@@H]2C | - | . | . | . | . | .
COc1ccc(OC)c(CNC(=O)c2ccc3nc(C(C)C)oc3c2)c1 | - | . | - | - | . | .
CCCCOCCCNC(=O)C[C@@H]1C(=O)N2CCCC3=C2[C@@]1(C(=O)OC)CCCC3 | - | . | . | . | . | .
COc1cccc(NC(=O)CSc2nnc3cc(C)nc(N)n23)c1 | - | - | - | - | 1.8µM | -
O=S(=O)(c1ccc2c(c1)OCCO2)N1CCN(S(=O)(=O)c2ccc3c(c2)OCCO3)CC1 | . | . | . | . | . | -
O=S(=O)(c1cccc(F)c1)N1CCN(S(=O)(=O)c2ccc3c(c2)OCCO3)CC1 | . | . | . | . | . | -
COc1ccc(OC)c(S(=O)(=O)N2CCCCC2C(=O)N2CCN(CCO)CC2)c1 (stereo unspecified) | - | . | . | . | . | .
Cn1c2ccsc2c2cnn(Cc3ccccc3F)c(=O)c21 | . | . | . | . | . | -
Cc1ccc2cc(CNC(C)(C)C)c(=O)[nH]c2c1 | - | - | - | - | - | .
CC(=O)c1c(C)[nH]c(C(=O)NCc2ccccc2Cl)c1C | - | - | - | - | 7.9µM | -
CC(O)c1cc2c(s1)c1cnn(Cc3ccccc3F)c(=O)c1n2C (stereo unspecified) | - | . | - | - | . | -
COc1cc(F)c(S(=O)(=O)N2CCN(S(=O)(=O)c3ccc4c(c3)OCCO4)CC2)c(F)c1 | . | . | . | . | . | -
CC(C)=C1C(=O)C(c2ccccc2)=C2CN3C(=O)N(CCc4ccccc4)C(=O)[C@]3(C)[C@H]21 | . | . | . | . | - | .
O=C1N=c2ccccc2=C1c1sc(Nc2cccc(O)c2)nc1O | - | - | - | - | - | .
O=C(Cc1cccs1)NC1CC(=O)N(c2ccc(F)cc2)C1 (stereo unspecified) | - | . | - | - | . | .
COc1ccc(S(=O)(=O)N2CCN(S(=O)(=O)c3ccc(OC)cc3)CC2)cc1 | . | . | . | . | . | -
CCOC(=O)c1ccc(N2CCN(c3ccc(F)cc3)CC2)c(NC(=O)Nc2ccc(CC)cc2)c1 | - | . | - | - | . | .
O=S(=O)(c1ccc2c(c1)OCCO2)N1CCN(S(=O)(=O)c2ccccn2)CC1 | - | . | - | - | . | -
O=S(=O)(c1ccc2c(c1)OCCO2)N1CCN(S(=O)(=O)c2cccc[n+]2[O-])CC1 | . | . | . | . | . | -
O=c1c2cc3cccnc3nc2ncn1CCc1c[nH]c2ccccc12 | - | . | . | . | . | .
SMILES | PI4K2A block | GALK inhibitor | TrxR1 substrate | rTrxR1 inhibitor | PKM2 act | HeLa tox
CCc1ccc(Nc2nc3ccccc3c3nnc(C)n23)cc1 | - | . | - | - | . | .
O=C1c2ccccc2C(=O)N1OS(=O)(=O)c1ccc(F)cc1 | - | - | - | - | -[0.46 µM] | .
Cc1[nH]c(=S)c(C#N)c(C)c1C(=O)Nc1ccccc1 | - | - | - | - | - | .
CCOC(=O)c1ccc2c(c1)N(CC(=O)Nc1ccc(C)cc1C)C(=O)c1ccccc1S2 | - | . | - | - | . | .
CC1CCCCN1S(=O)(=O)c1ccc2c(c1)oc(=O)n2CC(=O)Nc1ccc(Cl)cc1 (stereo unspecified) | - | . | - | - | . | .
Cc1ccc(S(=O)(=O)N2CCN(CCc3ccccc3)CC2)c(C)c1 | - | . | - | - | . | .
COc1cc(C2Nc3ccccc3-c3nnc(SCc4ccc(C)cc4)nc3O2)cc(OC)c1O (stereo unspecified) | - | . | - | - | . | .
CCc1ccc(NCc2cc3ccc(OC)cc3n(CC(=O)Nc3ccc(C)c(Cl)c3)c2=O)cc1 | - | . | - | - | . | .
COc1ccccc1C(=O)N1CCCC(c2nc(-c3cccs3)no2)C1 (stereo unspecified) | - | . | . | . | . | .
CCN(CC)C(=O)COC(=O)c1ccc(O)cc1 | - | - | - | - | - | .
CN(C)S(=O)(=O)c1ccc(C(=O)OCc2nnc(-c3ccccc3)o2)cc1 | - | - | - | - | - | .
COC(=O)c1cc2c(s1)c1cnn(Cc3ccccc3F)c(=O)c1n2C | . | . | . | . | . | -
O=C(O)c1cc(N2N=C(C(F)(F)F)/C(=C/C=C/c3ccco3)C2=O)ccc1Cl | -66.7 | - | - | ? | - | .
CN1C(=O)c2cc(NC(=O)C3CC3)ccc2OC[C@H]2O[C@@H](CC(=O)NC3CCC3)CC[C@@H]21 | - | . | . | . | . | .
O=S(=O)(c1ccc2c(c1)OCCO2)N1CCN(S(=O)(=O)c2ccccc2F)CC1 | . | . | . | . | . | -
Cc1ccc(-c2cc(C(=O)Nc3ccccn3)c3ccccc3n2)o1 | - | - | - | - | ? | .
COc1ccc(C2CCC3(CCC(=O)N3CCO)CC2)cc1 (stereo unspecified) | - | . | . | . | . | .
Cc1ccc(CNC(=O)c2oc3c(c2C)-c2nn(Cc4ccc(Cl)cc4)cc2CC3)cc1 | - | . | -[11.4 µM] | - | . | .
COc1ccc(S(=O)(=O)N2CCC(C(=O)NCc3cccc(OC)c3)CC2)cc1 | - | - | - | - | 1.6µM | -
Cc1cc2[nH]c(=O)c(=O)[nH]c2cc1S(=O)(=O)Nc1cccc(Cl)c1C | - | . | - | - | 16µM | .
Cc1cccc(C)c1NC(=O)CNC(=O)c1ccc(S(=O)(=O)NCc2ccco2)cc1 | - | . | - | 28µM | . | .
Cn1c2cc(C#N)sc2c2cnn(Cc3ccccc3F)c(=O)c21 | . | . | . | . | . | -
Cc1occc1-c1nnc(SCC(=O)c2c[nH]c3ccccc23)n1C | - | - | - | ? | 25.1µM | .
CC1=C/C(=C\c2ccc(Br)o2)C(=O)O1 | - | - | - | - | - | .
Cc1cc(NC(=O)c2cnn3c(C(F)(F)F)cc(-c4ccccc4)nc23)no1 | - | - | - | - | 3.5µM | -
SMILES | PI4K2A block | GALK inhibitor | TrxR1 substrate | rTrxR1 inhibitor | PKM2 act | HeLa tox
COc1ccc(S(=O)(=O)NCC2CCCN(C(=O)c3ccccc3)C2)cc1 (stereo unspecified) | - | - | - | - | 2.5µM | -
CCN1CCN(c2cc(N3CCN(C(=O)c4ccco4)CC3)c3c4c(onc24)-c2ccccc2C3=O)CC1 | - | - | - | - | -[0.46 µM] | .
COc1ccc(S(=O)(=O)N2CCN(S(=O)(=O)c3ccc4c(c3)OCCO4)CC2)cc1 | - | - | - | - | 0.22µM | ?
CC(C)c1cc2c(s1)c1cnn(Cc3ccccc3F)c(=O)c1n2C | . | . | . | . | . | ?
O=S(=O)(c1ccc2c(c1)OCCO2)N1CCN(c2nc3ccccc3s2)CC1 | - | - | - | - | 4µM | -
CCOc1ccccc1C1C(C(=O)Nc2ccccc2)=C(C)Nc2nc(SCC(=O)c3ccc(C)cc3)nn21 (stereo unspecified) | - | . | - | - | . | .
CCn1c(C)nc2cc(C(=O)N/N=C/c3ccc(O)c(O)c3O)ccc21 | - | - | - | - | 3.2µM | -
